Laboratory results as given in article PMC7862700, “An all-to-all approach to the identification of sequence-specific readers for epigenetic DNA modifications on cytosine”.

Key:
Test in all cases: DAPPL (digital affinity profiling via proximity ligation, sequencing); 10 mM Tris-HCl pH 7.5, 50 mM NaCl, 1 mM DTT, 4% glycerol, room temperature, 30 min; GST-TFs on glutathione beads, 16-mer random dsDNA library, 0.1% formaldehyde crosslink after washing; high values mean tight binding
Conditions in all cases: protein: recombinant; tags: N-terminal GST; dsDNA, one strand shown
ERF = target: T1, ERF (Homo sapiens, UniProt P50548 1-548)
T1 sequence: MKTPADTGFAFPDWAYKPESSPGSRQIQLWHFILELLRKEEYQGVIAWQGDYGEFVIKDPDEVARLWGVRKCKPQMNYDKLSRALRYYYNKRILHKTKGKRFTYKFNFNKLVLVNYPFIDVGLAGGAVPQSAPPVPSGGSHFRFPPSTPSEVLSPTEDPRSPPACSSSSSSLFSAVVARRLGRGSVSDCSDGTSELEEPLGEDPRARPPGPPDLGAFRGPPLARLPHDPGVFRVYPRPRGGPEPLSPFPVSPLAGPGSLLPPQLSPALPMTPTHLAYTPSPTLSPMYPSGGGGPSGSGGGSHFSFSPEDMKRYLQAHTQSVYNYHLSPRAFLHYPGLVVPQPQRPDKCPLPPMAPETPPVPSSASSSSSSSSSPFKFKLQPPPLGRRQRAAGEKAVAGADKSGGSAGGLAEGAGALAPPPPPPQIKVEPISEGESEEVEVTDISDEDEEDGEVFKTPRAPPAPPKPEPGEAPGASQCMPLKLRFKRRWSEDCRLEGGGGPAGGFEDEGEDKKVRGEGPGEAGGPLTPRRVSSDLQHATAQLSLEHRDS
Outline: (§1)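 Binding signal is defined as a hexamer's read frequency for one factor over its frequency for the tag-only sample. To obtain reads, GST-fused human transcription factors were expressed in yeast, captured on glutathione beads, barcoded with DNA and pooled with that sample. Pools met 200 nmole of a 16-mer random double-stranded DNA library in Tris/NaCl/DTT/glycerol buffer for 30 min at room temperature before washing, 0.1% formaldehyde crosslinking, proximity ligation (BsaI/T4 ligase, 1 h, 37 °C), PCR and Illumina NextSeq500 sequencing.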

ETV3L = target: T2, ETV3L (Homo sapiens, UniProt Q6ZN32 1-361)
T2 sequence: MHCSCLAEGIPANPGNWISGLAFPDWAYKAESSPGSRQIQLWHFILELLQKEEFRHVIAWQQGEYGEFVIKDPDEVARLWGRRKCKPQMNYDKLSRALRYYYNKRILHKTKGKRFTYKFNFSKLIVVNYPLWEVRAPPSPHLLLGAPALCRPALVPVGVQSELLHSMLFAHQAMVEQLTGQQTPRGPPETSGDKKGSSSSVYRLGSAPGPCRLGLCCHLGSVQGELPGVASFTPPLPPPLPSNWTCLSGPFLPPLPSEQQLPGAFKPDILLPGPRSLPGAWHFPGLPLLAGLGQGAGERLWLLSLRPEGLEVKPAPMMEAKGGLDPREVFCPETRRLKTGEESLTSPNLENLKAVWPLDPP
Outline: as §1

ETS2 = target: T3, ETS2 (Homo sapiens, UniProt P15036 1-469)
T3 sequence: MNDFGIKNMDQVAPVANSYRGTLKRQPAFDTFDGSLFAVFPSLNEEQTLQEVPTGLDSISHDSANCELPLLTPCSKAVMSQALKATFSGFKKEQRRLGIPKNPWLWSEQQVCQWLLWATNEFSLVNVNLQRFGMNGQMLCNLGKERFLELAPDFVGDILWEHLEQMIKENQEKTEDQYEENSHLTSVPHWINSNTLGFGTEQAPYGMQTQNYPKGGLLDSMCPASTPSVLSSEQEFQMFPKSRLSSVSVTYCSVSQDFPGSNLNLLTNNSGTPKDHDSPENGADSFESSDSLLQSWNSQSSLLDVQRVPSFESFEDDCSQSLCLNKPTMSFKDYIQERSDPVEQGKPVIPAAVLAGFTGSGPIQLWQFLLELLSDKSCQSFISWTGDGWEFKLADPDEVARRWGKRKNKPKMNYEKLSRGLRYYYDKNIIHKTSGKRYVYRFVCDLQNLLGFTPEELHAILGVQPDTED
Outline: as §1

SPDEF = target: T4, SPDEF (Homo sapiens, UniProt O95238 1-335)
T4 sequence: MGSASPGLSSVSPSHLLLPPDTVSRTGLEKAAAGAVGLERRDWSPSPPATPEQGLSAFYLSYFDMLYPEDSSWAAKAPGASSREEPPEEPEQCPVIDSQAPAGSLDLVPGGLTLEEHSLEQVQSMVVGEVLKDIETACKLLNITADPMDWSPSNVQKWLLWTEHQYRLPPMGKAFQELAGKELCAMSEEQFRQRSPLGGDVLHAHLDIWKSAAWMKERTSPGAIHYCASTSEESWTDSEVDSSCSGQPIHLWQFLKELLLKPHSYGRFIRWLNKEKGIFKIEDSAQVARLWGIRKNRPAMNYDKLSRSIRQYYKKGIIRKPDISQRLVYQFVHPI
Outline: as §1

ETV7 = target: T5, ETV7 (Homo sapiens, UniProt Q9Y603 1-341)
T5 sequence: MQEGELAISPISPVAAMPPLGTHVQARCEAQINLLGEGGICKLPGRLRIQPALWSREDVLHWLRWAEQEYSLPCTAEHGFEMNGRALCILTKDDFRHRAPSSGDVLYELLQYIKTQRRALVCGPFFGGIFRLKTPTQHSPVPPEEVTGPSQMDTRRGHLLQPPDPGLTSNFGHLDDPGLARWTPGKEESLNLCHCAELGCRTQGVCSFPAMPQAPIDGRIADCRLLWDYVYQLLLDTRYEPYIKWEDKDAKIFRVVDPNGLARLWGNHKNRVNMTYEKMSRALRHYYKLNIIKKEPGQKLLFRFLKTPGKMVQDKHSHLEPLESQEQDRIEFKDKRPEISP
Outline: as §1

ELF5 = target: T6, ELF5 (Homo sapiens, UniProt Q9UKW6-2 1-255)
T6 sequence: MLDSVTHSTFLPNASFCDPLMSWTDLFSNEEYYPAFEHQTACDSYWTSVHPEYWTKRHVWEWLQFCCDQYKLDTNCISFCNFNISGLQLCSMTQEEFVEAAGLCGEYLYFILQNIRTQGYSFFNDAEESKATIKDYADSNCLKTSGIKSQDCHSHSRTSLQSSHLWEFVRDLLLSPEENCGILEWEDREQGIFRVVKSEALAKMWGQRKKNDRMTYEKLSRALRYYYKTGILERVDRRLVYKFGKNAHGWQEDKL
Outline: as §1

ETV3 = target: T7, ETV3 (Homo sapiens, UniProt P41162-2 1-143)
T7 sequence: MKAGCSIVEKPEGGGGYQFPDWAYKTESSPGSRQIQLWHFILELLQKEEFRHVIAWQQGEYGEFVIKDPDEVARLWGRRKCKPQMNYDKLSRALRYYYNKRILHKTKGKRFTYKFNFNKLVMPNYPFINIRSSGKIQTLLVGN
Outline: as §1

ETV6 = ETV6 (Homo sapiens, UniProt P41212 1-452)
Outline: as §1

Sequence of ETV6 (P41212 whole entry): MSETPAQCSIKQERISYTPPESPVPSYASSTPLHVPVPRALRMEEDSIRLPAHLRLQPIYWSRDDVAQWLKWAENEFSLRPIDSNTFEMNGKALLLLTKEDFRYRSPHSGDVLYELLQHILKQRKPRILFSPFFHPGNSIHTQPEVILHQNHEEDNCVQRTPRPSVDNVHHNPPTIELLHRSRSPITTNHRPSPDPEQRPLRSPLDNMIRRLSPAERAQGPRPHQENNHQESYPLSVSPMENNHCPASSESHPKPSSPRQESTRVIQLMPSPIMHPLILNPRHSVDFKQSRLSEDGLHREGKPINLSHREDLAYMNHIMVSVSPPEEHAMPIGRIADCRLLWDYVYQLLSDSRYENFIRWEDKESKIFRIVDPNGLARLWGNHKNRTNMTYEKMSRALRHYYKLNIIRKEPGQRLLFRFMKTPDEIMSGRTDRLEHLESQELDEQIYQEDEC

Sequence	binding signal (ERF)	binding signal (ETV3L)	binding signal (ETS2)	binding signal (SPDEF)	binding signal (ETV7)	binding signal (ELF5)	binding signal (ETV3)	binding signal (ETV6)
AAGTCT	1.25 fold enrichment (6-mer frequency, TF over GST control)	1.14 fold enrichment (6-mer frequency, TF over GST control)	1.21 fold enrichment (6-mer frequency, TF over GST control)	1.13 fold enrichment (6-mer frequency, TF over GST control)	1.15 fold enrichment (6-mer frequency, TF over GST control)	1.23 fold enrichment (6-mer frequency, TF over GST control)	1.21 fold enrichment (6-mer frequency, TF over GST control)	1.14 fold enrichment (6-mer frequency, TF over GST control)
GGTATT	1.2 fold enrichment (6-mer frequency, TF over GST control)	1.18 fold enrichment (6-mer frequency, TF over GST control)	1.2 fold enrichment (6-mer frequency, TF over GST control)	1.27 fold enrichment (6-mer frequency, TF over GST control)	1.24 fold enrichment (6-mer frequency, TF over GST control)	1.16 fold enrichment (6-mer frequency, TF over GST control)	1.12 fold enrichment (6-mer frequency, TF over GST control)	1.24 fold enrichment (6-mer frequency, TF over GST control)
AACACT	1.21 fold enrichment (6-mer frequency, TF over GST control)	1.3 fold enrichment (6-mer frequency, TF over GST control)	1.37 fold enrichment (6-mer frequency, TF over GST control)	1.22 fold enrichment (6-mer frequency, TF over GST control)	1.32 fold enrichment (6-mer frequency, TF over GST control)	1.34 fold enrichment (6-mer frequency, TF over GST control)	1.29 fold enrichment (6-mer frequency, TF over GST control)	1.4 fold enrichment (6-mer frequency, TF over GST control)
CCTCCC	1.59 fold enrichment (6-mer frequency, TF over GST control)	1.49 fold enrichment (6-mer frequency, TF over GST control)	1.58 fold enrichment (6-mer frequency, TF over GST control)	1.38 fold enrichment (6-mer frequency, TF over GST control)	1.44 fold enrichment (6-mer frequency, TF over GST control)	1.49 fold enrichment (6-mer frequency, TF over GST control)	1.43 fold enrichment (6-mer frequency, TF over GST control)	1.44 fold enrichment (6-mer frequency, TF over GST control)
CAAAAA	1.15 fold enrichment (6-mer frequency, TF over GST control)	1.15 fold enrichment (6-mer frequency, TF over GST control)	1.12 fold enrichment (6-mer frequency, TF over GST control)	1.07 fold enrichment (6-mer frequency, TF over GST control)	1.1 fold enrichment (6-mer frequency, TF over GST control)	1.07 fold enrichment (6-mer frequency, TF over GST control)	1.12 fold enrichment (6-mer frequency, TF over GST control)	1.12 fold enrichment (6-mer frequency, TF over GST control)
ATGTCT	1.38 fold enrichment (6-mer frequency, TF over GST control)	1.27 fold enrichment (6-mer frequency, TF over GST control)	1.28 fold enrichment (6-mer frequency, TF over GST control)	1.26 fold enrichment (6-mer frequency, TF over GST control)	1.12 fold enrichment (6-mer frequency, TF over GST control)	1.35 fold enrichment (6-mer frequency, TF over GST control)	1.26 fold enrichment (6-mer frequency, TF over GST control)	1.23 fold enrichment (6-mer frequency, TF over GST control)
GTAAAC	1.27 fold enrichment (6-mer frequency, TF over GST control)	1.18 fold enrichment (6-mer frequency, TF over GST control)	1.28 fold enrichment (6-mer frequency, TF over GST control)	1.17 fold enrichment (6-mer frequency, TF over GST control)	1.18 fold enrichment (6-mer frequency, TF over GST control)	1.22 fold enrichment (6-mer frequency, TF over GST control)	1.3 fold enrichment (6-mer frequency, TF over GST control)	1.21 fold enrichment (6-mer frequency, TF over GST control)
